Test [1] concerns the target Glutathione peroxidase 1 (Homo sapiens) (UniProt P07203). Briefly: Primary qHTS Assay for Inhibitors of Recombinant Selenoprotein Glutathione Peroxidase 1 (GPX1) (AID 1845191). Further: nearly all actives have a fitted effect of over 65% in size. An outline of the steps: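 NADPH consumption tracked by fluorescence at 340/450 nm between t=0 and t=15 min, room temperature. Final mix: 10 nM GPX1, 100 nM glutathione reductase, 1 mM GSH, 0.5 mM NADPH, 0.5 mM cumene hydroperoxide, 0.01% BSA; 30 min compound–enzyme preincubation.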
Background: Quantitative high-throughput screening tests each substance at several concentrations.

Test [2] deals with Phospholipid hydroperoxide glutathione peroxidase GPX4 (Homo sapiens) (UniProt P36969). Kind of test: Primary qHTS Assay for Inhibitors of Recombinant Selenoprotein Glutathione Peroxidase 4 (GPX4) (AID 1845192). Further: nearly all actives have a fitted effect of over 65% in size. Further: potency means the concentration at half of the fitted maximal effect. In a few lines:
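NADPH consumption followed by fluorescence at 340/450 nm, t=0 and after 15 min at room temperature. Reaction started with cumene hydroperoxide (0.5 mM final) after 30 min compound–GPX4 preincubation; final 200 nM GPX4, 100 nM GR, 1 mM GSH, 0.5 mM NADPH.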

Test [3] concerns the target Luciferin 4-monooxygenase (Photinus pyralis) (UniProt P08659). Kind of test: Primary firefly luciferase (FLuc) qHTS assay for identification of artifact compounds. (AID 1845220). Further: nearly all actives have a fitted effect of over 60% in size. In a few lines: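 FLuc 10 nM; luciferin 10 uM; ATP 10 uM; Tris-acetate pH 7.6, Mg-acetate 10 mM; 15 min RT preincubation; 5 min reaction; luminescence.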
Test [4] can be described thus: Primary fluorescence-based thiol-reactive (MSTI) qHTS assay for identification of artifact compounds. (AID 1845221).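 Further: series mostly up to about 54 µM; thiol-reactive compounds lower the probe fluorescence signal; nearly all actives have a fitted effect of over 65% in size.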 An outline of the steps: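 Thiol-reactive compounds detected by quenching of 4 uM MSTI fluorescence (525/598 nm) after 1 h room-temperature dark incubation in PBS pH 7.4, 2% DMSO. qHTS titration; percent inhibition Hill-fitted against Acetyl-MSTI/MSTI controls.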

The subject of test [5] is Nanoluciferase (engineered Oplophorus gracilirostris luciferase). Kind of test: Primary Nanoluciferase (NLuc) qHTS assay for identification of artifact compounds. (AID 1845222).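 Further: NLuc secreted into diluted conditioned medium of S16 cells; series mostly up to about 54 µM.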 An outline of the steps:
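NLuc from S16 cell medium (1:55) plus test compounds, 15 min, room temperature. Luminescence after Nano-Glo (1:100) addition, 5 min.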

The nature of test [6]: Primary redox qHTS assay for identification of artifact compounds. (AID 1845223). In a few lines:
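Redox-cycling detection via DTT (250 uM final) oxidation coupled to Amplex Red (25 uM)/HRP (250 mU/mL) in HBSS. 15 min preincubation plus 30 min after DTT, room temperature. Ex/Em 525/598 nm; 4-parameter Hill fit against DMSO and 10 uM DA3003.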

Records with an inconclusive call do not appear. Activity calls are given as the source filed them. The call rests on the fitted dose curve; in most records, active means well fitted curve in the direction sought with a large enough effect; inconclusive means small, poorly fitted or top-dose-only effect, or another doubt; inactive means no such curve, though single readings can be large; an effect the other way counts as inactive or inconclusive.

Glutathione peroxidase 1 (Homo sapiens), sequence (P07203 whole entry, looked up): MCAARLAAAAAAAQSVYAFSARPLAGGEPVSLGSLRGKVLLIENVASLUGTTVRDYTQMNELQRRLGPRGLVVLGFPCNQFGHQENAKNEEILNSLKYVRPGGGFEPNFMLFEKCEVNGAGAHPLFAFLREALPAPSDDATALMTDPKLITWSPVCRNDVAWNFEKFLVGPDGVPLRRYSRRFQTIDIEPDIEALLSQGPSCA
Phospholipid hydroperoxide glutathione peroxidase GPX4 (Homo sapiens), sequence (P36969 whole entry, looked up): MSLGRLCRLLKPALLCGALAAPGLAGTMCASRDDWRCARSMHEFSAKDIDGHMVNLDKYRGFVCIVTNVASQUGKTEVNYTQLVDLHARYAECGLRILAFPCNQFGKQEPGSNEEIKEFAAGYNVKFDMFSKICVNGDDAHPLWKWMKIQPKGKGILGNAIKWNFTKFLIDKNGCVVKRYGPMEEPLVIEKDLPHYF

Consider `Oc1ccc2c3c1O[C@H]1c4oc5ccccc5c4C[C@@]4(O)C(C2)N(CC2CC2)CCC314` (stereo partly drawn), for which the Potency result in test [1] and in test [2] was “inactive” each time.
For `NNC(N)=O`, the Potency entry in test [1] and in test [2] was “inactive” each time.
With `COc1ccc2c(c1O)-c1cccc3c1[C@@H](C2)N(C)CC3`, the Potency entry in test [1] and in test [2] was “inactive” each time.
Regarding `C=CC[C@]1(O)CC[C@H]2[C@@H]3CCC4=CCCC[C@@H]4[C@H]3CC[C@@]21C`, the Potency entry in test [1] and in test [2] was “inactive” each time.
Regarding `CCN1C[C@]2(OC(=O)c3ccccc3NC(C)=O)CC[C@H](OC)[C@@]34[C@@H]2C[C@@H]([C@@H]13)[C@@]1(O)C[C@H](OC)[C@H]2C[C@@H]4[C@]1(O)[C@H]2OC`, the Potency result in test [1], in test [2], in test [3] and in test [4] was “inactive” throughout. Besides, in test [5], the outcome was inactive.
On to `Cn1sc(Cl)cc1=O`, for which the Potency result in test [1] and in test [2] was “inactive” each time.
In the case of `CC(=O)O[C@H]1CC[C@H]2[C@@H]3CCC4=CC(=O)CCC4=C3C=C[C@]12C`, the Potency entry in test [1] was “inactive”. Further, in test [2], the Potency is 22.4 µM (active).
In the same order, the values of `C[C@]12CC[C@H]3[C@@H](CCC4=C(O)C(=O)CC[C@@H]43)[C@@H]1CC[C@@H]2OC(=O)CCC1CCCC1` are “inactive” and 14.1 µM (active).
The like results for `CCOC(=O)c1ccccc1C(=O)OCC` were, in that order, “inactive” and “inactive”.
`CCC(=O)O[C@@](Cc1ccccc1)(c1ccccc1)[C@@H](C)CN(C)C`: the Potency entry in test [1] and in test [2] was “inactive” each time.
On to `C/C(O)=C(\C#N)C(=O)Nc1cc(Br)ccc1Br`, for which the Potency entry in test [1] and in test [2] was “inactive” each time.
For the molecule `CC(C)(O)[C@@H]1[C@H]2OC(=O)[C@@H]1[C@]1(O)C[C@H]3O[C@]34C(=O)O[C@H]2[C@]14C`, the Potency result in test [1] and in test [2] was “inactive” in each case.
Consider `CN1[C@H]2CC[C@@H]1[C@@H](C(=O)O)[C@@H](OC(=O)c1ccccc1)C2`, for which the Potency entry in test [1] and in test [2] was “inactive” in each case.
Regarding `O=C(O)C(Cl)(Cl)Cl`, the Potency result in test [1] and in test [2] was “inactive” in each case.
For the molecule `CCCCCOc1cc2c(cc1-c1cc(/C=C/C(=O)O)ccc1O)C(C)(C)CCC2(C)C`, the Potency result in test [1], in test [2], in test [3] and in test [4] was “inactive” throughout. For the same molecule, the outcome in test [5] was inactive.
In the case of `NC(=O)c1cc(N2CC2)c([N+](=O)[O-])cc1[N+](=O)[O-]`, the Potency entry in test [1] and in test [2] was “inactive” each time.
As to `O=C(NCNC(=O)NC1C(=O)NC(=O)N1CO)NC1C(=O)NC(=O)N1CO` (stereo not drawn), the Potency entry in test [1] and in test [2] was “inactive” throughout.
Take `CC(N)Cc1ccc(O)cc1` (stereo not drawn): the Potency result in test [1] and in test [2] was “inactive” in each case.
Regarding `C/C(=C\c1csc(C)n1)[C@@H]1C[C@@H]2O[C@]2(C)CCC[C@H](C)[C@H](O)[C@@H](C)C(=O)C(C)(C)[C@@H](O)CC(=O)O1`, the Potency result in test [1] and in test [2] was “inactive” in each case.
For `FC(F)OC(F)(F)C(F)Cl` (stereo not drawn), the Potency entry in test [1] and in test [2] was “inactive” each time.
In the case of `ClC1C(Cl)C(Cl)C(Cl)C(Cl)C1Cl` (stereo not drawn), the Potency entry in test [1] and in test [2] was “inactive” in each case.
Regarding `O=[N+]([O-])c1ccccc1`, the Potency result in test [1] and in test [2] was “inactive” throughout.
For `CC[N+](C)(CC)CCOC(=O)C(O)(c1ccccc1)c1ccccc1`, the Potency result in test [1] and in test [2] was “inactive” in each case.
`O=c1[nH]cc(N(CCCl)CCCl)c(=O)[nH]1`: the Potency entry in test [1] and in test [2] was “inactive” each time.
`CCN(CC)C(=O)N[C@H]1C[C@@H]2c3cccc4[nH]cc(c34)C[C@H]2N(C)C1`: the Potency entry in test [1] and in test [2] was “inactive” throughout.
On to `NCC(O)c1cccc(O)c1` (stereo not drawn), for which the Potency entry in test [1] and in test [2] was “inactive” each time.
On to `CCCCCCC(=O)O[C@H]1CC[C@H]2[C@@H]3CC[C@H]4CC(=O)C=C(C)[C@]4(C)[C@H]3CC[C@]12C`, for which the Potency entry in test [1] is “inactive”. The Potency in test [2] is 6.31 µM (active).
In the same order, the values of `CC(C)CCC(=O)O[C@H]1CC[C@H]2[C@@H]3CCC4=CC(=O)CC[C@]4(C)[C@H]3CC[C@]12C` are “inactive” and “inactive”.
In the same order, the values of `CCCC(=O)OC(C(Cl)(Cl)Cl)P(=O)(OC)OC` (stereo not drawn) are “inactive” and “inactive”.
Take `CC1CCC(C(C)C)C(OC(=O)c2ccccc2N)C1` (stereo not drawn): the Potency result in test [1] and in test [2] was “inactive” each time.
On to `Cc1cccc(NC(=O)N[C@@H]2N=C(c3ccccc3)c3ccccc3N(C)C2=O)c1`, for which the Potency result in test [1], in test [2], in test [3] and in test [4] was “inactive” throughout. Moreover, the result in test [6] was inactive.
Regarding `CN[C@H]1[C@H](O)[C@H](O[C@@H]2[C@@H](O)[C@H](O[C@H]3O[C@H]([C@H](C)O)[C@@H](O)[C@H](O)[C@H]3N)[C@@H](N)C[C@H]2N)OC[C@@]1(C)O`, the Potency entry in test [1], in test [2], in test [3] and in test [4] was “inactive” each time. In addition, the molecule was classed as inactive in test [5] and in test [6].
With `CC(CCc1ccc(O)cc1)O[C@@H]1O[C@H](CO[C@H]2OC[C@](O)(CO)[C@H]2O)[C@@H](O)[C@H](O)[C@H]1O` (stereo partly drawn), the Potency result in test [1], in test [2], in test [3] and in test [4] was “inactive” throughout. Further, the call in test [5] and in test [6] was inactive.

The values are drawn from PubChem BioAssay (NCATS).
